Measurements as given in the supplement of paper PMC10849652.
Of roughly 8,800 targets only a part is listed; those with a hit were picked by preference. About 0.5% of all pairs of compound and target were hits.

Assays:
Assay in all cases: log2 fold change, soluble protein after heating vs DMSO (PISA); higher = thermal stabilisation; K562 lysate, 10 uM; active = over 0.2 and 3.5 SD of the protein, either way, in both replicates (recomputed)
vemurafenib = compound: CCCS(=O)(=O)Nc1ccc(F)c(C(=O)c2c[nH]c3ncc(-c4ccc(Cl)cc4)cc23)c1F [vemurafenib]
Method in brief: (§1)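 K562 pellets were dounce-homogenised in PBS pH 7.4 containing 1 mM MgCl2, and the crude extract, at 1 mg/mL protein, was exposed to 10 μM compound for 30 min. Aliquots were heated for 3 min across 48°C-58°C, pooled, brought to 0.5% NP-40 at 4°C and spun at 21,000xg for 90 min, with the supernatant taken as soluble protein. TMTpro 16plex LC-MS/MS with equalised channel sums quantified that protein. Values are log-two fold changes in thermal stability relative to solvent controls, taken from duplicates.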

[1] = compound: CCCS(=O)(=O)Nc1ccc(F)c(C(=O)c2c[nH]c3ncc(Cl)cc23)c1F
Method in brief: as §1

barasertib = compound: CCN(CCCOc1ccc2c(Nc3cc(CC(=O)Nc4cccc(F)c4)[nH]n3)ncnc2c1)CCOP(=O)(O)O [barasertib]
Method in brief: as §1

[2] = compound: CC[C@@H]1C(=O)N(C)c2cnc(Nc3ccc(C(=O)NC4CCN(C)CC4)cc3OC)nc2N1C1CCCC1
Method in brief: as §1

volasertib = compound: CC[C@@H]1C(=O)N(C)c2cnc(Nc3ccc(C(=O)N[C@H]4CC[C@H](N5CCN(CC6CC6)CC5)CC4)cc3OC)nc2N1C(C)C [volasertib]
Method in brief: as §1

[3] = compound: CCn1c(C(=O)N(C2CC2)C2CC2)cc2c3c(ncn3C)c(Nc3cc(C)n(C)n3)nc21
Method in brief: as §1

[4] = compound: CCn1cc(-c2ccnc3[nH]c(-c4cccc(CN(C)C)c4)cc23)c(-c2ccc(NC(=O)N(C)C)cc2)n1
Method in brief: as §1

[5] = compound: CN1CCC(CNc2ccc3ncc(-c4cccc(OC(F)(F)F)c4)n3n2)CC1
Method in brief: as §1

saracatinib = compound: CN1CCN(CCOc2cc(OC3CCOCC3)c3c(Nc4c(Cl)ccc5c4OCO5)ncnc3c2)CC1 [saracatinib]
Method in brief: as §1

sotrastaurin = compound: CN1CCN(c2nc(C3=C(c4c[nH]c5ccccc45)C(=O)NC3=O)c3ccccc3n2)CC1 [sotrastaurin]
Method in brief: as §1

alvocidib = compound: CN1CC[C@H](c2c(O)cc(O)c3c(=O)cc(-c4ccccc4Cl)oc23)[C@H](O)C1 [alvocidib]
Method in brief: as §1

Tubastatin A = compound: CN1CCc2c(c3ccccc3n2Cc2ccc(C(=O)NO)cc2)C1 [Tubastatin A]
Method in brief: as §1

[6] = compound: CNC(=O)C1=CC=CC=C1NC2=NC(=NC=C2Cl)NC3=C(C=C(C=C3)N4CCOCC4)OC
Method in brief: as §1

defactinib = compound: CNC(=O)c1ccc(Nc2ncc(C(F)(F)F)c(NCc3nccnc3N(C)S(C)(=O)=O)n2)cc1 [defactinib]
Method in brief: as §1

[7] = compound: CNc1nc(-c2ccc3c(N)n[nH]c3c2)cc(N2C[C@@H](C(=O)NC3CCCCC3)CC[C@H]2C)n1
Method in brief: as §1

encorafenib = compound: COC(=O)N[C@@H](C)CNc1nccc(-c2cn(C(C)C)nc2-c2cc(Cl)cc(NS(C)(=O)=O)c2F)n1 [encorafenib]
Method in brief: as §1

[8] = compound: COC(=O)[C@H](CCSC)NC(=O)C1=C(C=C(C=C1)NC[C@H](CS)N)C2=CC=CC=C2
Method in brief: as §1

alisertib = compound: COc1cc(Nc2ncc3c(n2)-c2ccc(Cl)cc2C(c2c(F)cccc2OC)=NC3)ccc1C(=O)O [alisertib]
Method in brief: as §1

[9] = compound: COc1cc2nc(-c3cc(F)ccc3O)nc(N[C@@H]3CNC[C@H]3C(C)(C)O)c2cc1OC
Method in brief: as §1

gefitinib = compound: COc1cc2ncnc(Nc3ccc(F)c(Cl)c3)c2cc1OCCCN1CCOCC1 [gefitinib]
Method in brief: as §1

Measured: log2 fold change

LIG3 (UniProt P49916)
inactive: vemurafenib -0.029 | [1] -0.003 | barasertib 0.019 | [2] -0.127 | volasertib -0.028 | [3] 0.031 | [4] -0.033 | [5] -0.011 | saracatinib 0.018 | sotrastaurin 0.009 | alvocidib -0.017 | Tubastatin A -0.142 | [6] 0.007 | defactinib 0.006 | [7] -0.002 | encorafenib 0.023 | [8] 0.121 | alisertib -0.009 | [9] -0.008 | gefitinib -0.015

MGST1 (UniProt P10620)
UniProt P10620, sequence (P10620 whole entry, looked up): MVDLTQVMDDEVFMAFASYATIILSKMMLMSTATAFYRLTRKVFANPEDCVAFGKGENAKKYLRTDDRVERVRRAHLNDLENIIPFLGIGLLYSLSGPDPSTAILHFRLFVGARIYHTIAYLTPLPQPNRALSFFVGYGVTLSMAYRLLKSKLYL
inactive: vemurafenib 0.015 | [1] 0.018 | barasertib 0.027 | [2] 0.097 | volasertib 0.07 | [3] -0.036 | [5] -0.069 | saracatinib 0.068 | sotrastaurin -0.013 | alvocidib 0.033 | Tubastatin A -0.011 | [6] 0.07 | defactinib 0.02 | [7] 0.038 | encorafenib 0.007 | [8] 0.001 | alisertib 0.009 | [9] 0.023 | gefitinib -0.066
active: [4] 0.279

MRPL15 (UniProt Q9P015)
inactive: vemurafenib 0.004 | [1] 0.025 | barasertib -0.04 | [2] 0.024 | volasertib -0.018 | [3] -0.062 | [5] 0.174 | saracatinib -0.07 | sotrastaurin 0.023 | alvocidib -0.122 | Tubastatin A 0.022 | [6] -0.014 | defactinib -0.011 | [7] 0.088 | encorafenib 0.053 | [8] -0.013 | alisertib 0.006 | [9] -0.014 | gefitinib -0.027
active: [4] -0.509

LDAH isoform 2 (UniProt Q9H6V9)
UniProt Q9H6V9, sequence (Q9H6V9 whole entry, looked up): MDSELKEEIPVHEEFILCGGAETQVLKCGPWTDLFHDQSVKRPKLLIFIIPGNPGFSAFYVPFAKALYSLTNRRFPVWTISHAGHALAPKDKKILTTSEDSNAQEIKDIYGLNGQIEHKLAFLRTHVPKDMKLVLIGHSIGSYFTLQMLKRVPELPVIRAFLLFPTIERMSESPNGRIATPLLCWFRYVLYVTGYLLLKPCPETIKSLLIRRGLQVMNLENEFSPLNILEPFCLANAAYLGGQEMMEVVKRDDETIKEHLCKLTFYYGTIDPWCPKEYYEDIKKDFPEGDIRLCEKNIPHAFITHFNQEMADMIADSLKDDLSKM
inactive: vemurafenib 0.077 | [1] 0.125 | barasertib 0.018 | [2] 0.003 | volasertib -0.036 | [3] -0.004 | [4] -0.013 | [5] -0.018 | saracatinib 0.016 | sotrastaurin -0.01 | alvocidib 0.003 | Tubastatin A -0.124 | [6] -0.012 | defactinib 0.012 | [7] -0.027 | encorafenib -0.03 | [8] 0.048 | alisertib 0 | [9] -0.036 | gefitinib 0.004

LTN1 isoform 3 (UniProt O94822)
inactive: vemurafenib 0.005 | [1] 0.022 | barasertib 0.034 | [2] -0.06 | volasertib -0.041 | [3] -0.004 | [4] 0.035 | [5] -0.106 | saracatinib 0.04 | sotrastaurin 0.03 | alvocidib 0.016 | Tubastatin A -0.259 | [6] -0.014 | defactinib -0.009 | [7] -0.063 | encorafenib 0.034 | [8] -0.072 | alisertib 0.017 | [9] 0.035 | gefitinib -0.021

LLGL1 (UniProt Q15334)
inactive: vemurafenib 0.06 | [1] -0.052 | barasertib -0.014 | [2] -0.057 | volasertib 0.02 | [3] -0.038 | [4] 0.033 | [5] -0.008 | saracatinib -0.097 | sotrastaurin 0.168 | alvocidib 0.026 | Tubastatin A -0.105 | [6] 0.032 | defactinib -0.013 | [7] -0.034 | encorafenib 0.052 | [8] 0.108 | alisertib -0.032 | [9] 0.121 | gefitinib -0.065

MAP7D3 (UniProt Q8IWC1)
UniProt Q8IWC1, sequence (Q8IWC1 whole entry, looked up): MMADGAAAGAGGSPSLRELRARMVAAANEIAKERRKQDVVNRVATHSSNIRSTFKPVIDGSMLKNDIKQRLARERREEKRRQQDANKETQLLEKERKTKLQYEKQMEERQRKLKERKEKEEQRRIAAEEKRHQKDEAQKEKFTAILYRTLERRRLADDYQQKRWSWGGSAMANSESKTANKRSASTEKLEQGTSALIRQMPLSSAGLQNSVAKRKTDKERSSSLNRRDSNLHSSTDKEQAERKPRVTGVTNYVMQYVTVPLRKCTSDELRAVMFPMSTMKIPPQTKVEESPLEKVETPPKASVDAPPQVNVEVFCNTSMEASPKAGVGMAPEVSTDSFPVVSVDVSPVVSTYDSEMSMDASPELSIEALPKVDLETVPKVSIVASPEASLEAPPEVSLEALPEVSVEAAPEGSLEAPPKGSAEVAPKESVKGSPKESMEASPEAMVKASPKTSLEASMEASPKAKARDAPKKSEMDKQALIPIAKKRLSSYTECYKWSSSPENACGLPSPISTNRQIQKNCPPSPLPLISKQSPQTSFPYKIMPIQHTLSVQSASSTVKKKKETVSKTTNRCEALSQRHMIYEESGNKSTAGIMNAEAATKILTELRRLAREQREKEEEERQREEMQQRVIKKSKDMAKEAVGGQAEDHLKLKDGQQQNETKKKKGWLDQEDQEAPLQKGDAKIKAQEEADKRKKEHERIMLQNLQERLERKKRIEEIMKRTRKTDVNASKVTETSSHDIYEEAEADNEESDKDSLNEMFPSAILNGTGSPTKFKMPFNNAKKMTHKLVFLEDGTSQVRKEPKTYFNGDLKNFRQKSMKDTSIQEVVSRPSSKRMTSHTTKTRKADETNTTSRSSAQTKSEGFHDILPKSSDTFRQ
inactive: vemurafenib -0.153 | [1] -0.039 | barasertib -0.031 | [2] -0.056 | volasertib 0.018 | [3] 0.029 | [4] -0.053 | [5] -0.006 | saracatinib -0.019 | sotrastaurin -0.024 | alvocidib -0.063 | Tubastatin A 0.015 | [6] 0.037 | [7] -0.011 | encorafenib 0.223 | [8] 0.013 | alisertib 0.01 | [9] -0.02 | gefitinib 0.017
active: defactinib -0.379

MAPK6 (UniProt Q16659)
UniProt Q16659, sequence (Q16659 whole entry, looked up): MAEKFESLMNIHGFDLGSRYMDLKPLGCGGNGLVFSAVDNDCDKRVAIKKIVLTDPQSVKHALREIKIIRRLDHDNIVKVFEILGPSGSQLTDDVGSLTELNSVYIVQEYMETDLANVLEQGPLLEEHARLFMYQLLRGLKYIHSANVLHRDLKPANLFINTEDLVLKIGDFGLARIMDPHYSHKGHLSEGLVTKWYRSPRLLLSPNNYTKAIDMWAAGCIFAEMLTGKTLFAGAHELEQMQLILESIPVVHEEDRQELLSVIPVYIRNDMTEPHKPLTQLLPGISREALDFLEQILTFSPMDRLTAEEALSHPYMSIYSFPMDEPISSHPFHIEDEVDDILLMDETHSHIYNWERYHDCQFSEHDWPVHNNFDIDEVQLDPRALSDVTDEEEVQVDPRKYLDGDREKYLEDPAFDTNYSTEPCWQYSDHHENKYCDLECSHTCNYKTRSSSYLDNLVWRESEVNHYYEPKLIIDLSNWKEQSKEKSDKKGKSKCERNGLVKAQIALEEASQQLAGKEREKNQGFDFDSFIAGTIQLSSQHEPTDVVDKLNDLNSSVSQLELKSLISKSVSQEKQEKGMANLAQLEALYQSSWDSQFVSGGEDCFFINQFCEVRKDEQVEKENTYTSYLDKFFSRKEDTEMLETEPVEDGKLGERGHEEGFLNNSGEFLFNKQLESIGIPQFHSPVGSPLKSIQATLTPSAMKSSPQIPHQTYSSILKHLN
inactive: vemurafenib 0.006 | [1] 0.001 | barasertib 0.047 | [2] 0.034 | volasertib -0.001 | [3] -0.029 | [5] -0.02 | saracatinib -0.014 | sotrastaurin 0.014 | alvocidib 0.133 | Tubastatin A -0.086 | [6] 0.115 | defactinib 0.049 | [7] -0.023 | encorafenib -0.037 | [8] -0.092 | alisertib -0.001 | [9] 0.072 | gefitinib 0.113
active: [4] 0.221

KPNA2 (UniProt P52292)
inactive: vemurafenib 0.001 | [1] 0 | barasertib 0.05 | [2] -0.037 | volasertib -0.051 | [3] 0.004 | [4] -0.033 | [5] -0.041 | saracatinib 0.005 | sotrastaurin 0.038 | alvocidib 0.018 | Tubastatin A -0.083 | [6] -0.012 | defactinib 0.012 | [7] -0.013 | encorafenib -0.005 | [8] 0.122 | alisertib 0.008 | [9] -0.017 | gefitinib 0.003

LSG1 (UniProt Q9H089)
UniProt Q9H089, sequence (Q9H089 whole entry, looked up): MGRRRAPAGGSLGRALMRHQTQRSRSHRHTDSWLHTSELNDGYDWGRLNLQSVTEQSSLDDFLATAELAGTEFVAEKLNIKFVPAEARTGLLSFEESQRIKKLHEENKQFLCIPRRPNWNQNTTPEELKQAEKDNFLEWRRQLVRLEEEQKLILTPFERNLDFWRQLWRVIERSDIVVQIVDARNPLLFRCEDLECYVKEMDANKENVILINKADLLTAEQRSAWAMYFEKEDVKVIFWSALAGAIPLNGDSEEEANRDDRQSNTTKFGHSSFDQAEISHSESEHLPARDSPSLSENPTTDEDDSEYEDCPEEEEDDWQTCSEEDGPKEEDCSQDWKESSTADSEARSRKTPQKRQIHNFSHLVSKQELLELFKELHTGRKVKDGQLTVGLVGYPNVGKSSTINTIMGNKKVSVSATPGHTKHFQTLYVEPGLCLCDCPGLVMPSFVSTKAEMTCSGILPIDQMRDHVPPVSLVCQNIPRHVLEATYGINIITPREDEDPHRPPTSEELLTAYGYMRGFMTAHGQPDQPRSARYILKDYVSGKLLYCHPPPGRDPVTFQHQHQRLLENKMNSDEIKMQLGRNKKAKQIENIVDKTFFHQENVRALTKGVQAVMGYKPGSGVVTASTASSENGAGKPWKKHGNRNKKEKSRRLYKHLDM
active: [8] 0.303
inactive: vemurafenib -0.056 | [1] 0.046 | barasertib 0.037 | [2] -0.084 | volasertib -0.065 | [3] -0.01 | [4] -0.124 | [5] 0.064 | saracatinib 0.043 | sotrastaurin 0.024 | alvocidib -0.079 | Tubastatin A -0.016 | [6] -0.046 | defactinib 0.003 | [7] -0.077 | encorafenib 0.046 | alisertib -0.017 | [9] -0.028 | gefitinib -0.059

LAGE3 (UniProt Q14657)
UniProt Q14657, sequence (Q14657 whole entry, looked up): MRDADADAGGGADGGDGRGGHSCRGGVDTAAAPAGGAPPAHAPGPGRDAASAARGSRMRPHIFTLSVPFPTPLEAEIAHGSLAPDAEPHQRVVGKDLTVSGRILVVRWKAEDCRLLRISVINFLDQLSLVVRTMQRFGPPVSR
inactive: vemurafenib 0.016 | [1] 0.004 | barasertib 0.128 | [2] -0.032 | volasertib 0.005 | [3] 0.058 | [4] -0.024 | [5] -0.003 | saracatinib 0.019 | sotrastaurin -0.024 | alvocidib -0.013 | Tubastatin A 0.004 | [6] -0.001 | defactinib -0.194 | [7] -0.035 | encorafenib 0.047 | [8] -0.076 | alisertib 0.224 | [9] -0.042 | gefitinib 0.107

MLH1 (UniProt P40692)
inactive: vemurafenib 0.042 | [1] -0.039 | barasertib 0.014 | [2] 0.013 | volasertib -0.002 | [3] 0.014 | [4] -0.029 | [5] -0.023 | saracatinib 0.051 | sotrastaurin 0.02 | alvocidib 0.011 | Tubastatin A -0.167 | [6] -0.039 | defactinib 0.004 | [7] -0.013 | encorafenib 0.044 | [8] 0.129 | alisertib -0.01 | [9] 0.048 | gefitinib -0.053

MCCC1 (UniProt Q96RQ3)
inactive: vemurafenib 0.065 | [1] 0.009 | barasertib 0.015 | [2] 0.005 | volasertib -0.034 | [3] -0.025 | [4] 0.139 | [5] -0.059 | saracatinib 0.028 | sotrastaurin 0.054 | alvocidib 0.063 | Tubastatin A -0.036 | [6] 0.003 | defactinib -0.002 | [7] -0.025 | encorafenib 0.012 | [8] -0.057 | alisertib 0 | [9] 0.001 | gefitinib 0.017

KIF22 (UniProt Q14807)
UniProt Q14807, sequence (Q14807 whole entry, looked up): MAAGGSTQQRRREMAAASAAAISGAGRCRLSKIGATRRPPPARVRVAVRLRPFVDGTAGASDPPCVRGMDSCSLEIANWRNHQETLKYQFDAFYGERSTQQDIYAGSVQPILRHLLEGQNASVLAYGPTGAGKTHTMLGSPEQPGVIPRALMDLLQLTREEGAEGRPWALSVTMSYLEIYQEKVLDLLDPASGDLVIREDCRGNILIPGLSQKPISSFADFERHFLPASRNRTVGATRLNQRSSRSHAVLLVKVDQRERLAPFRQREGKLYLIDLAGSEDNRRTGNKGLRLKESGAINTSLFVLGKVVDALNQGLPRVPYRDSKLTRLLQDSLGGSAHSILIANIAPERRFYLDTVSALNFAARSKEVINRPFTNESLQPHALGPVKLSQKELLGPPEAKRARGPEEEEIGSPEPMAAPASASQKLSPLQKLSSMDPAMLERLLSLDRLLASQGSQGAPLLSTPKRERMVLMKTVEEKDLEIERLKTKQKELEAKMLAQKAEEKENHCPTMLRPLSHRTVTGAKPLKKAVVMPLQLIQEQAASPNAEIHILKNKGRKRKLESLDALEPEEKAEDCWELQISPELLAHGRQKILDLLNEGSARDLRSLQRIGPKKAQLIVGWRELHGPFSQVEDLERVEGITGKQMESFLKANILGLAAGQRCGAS
inactive: vemurafenib -0.043 | [1] -0.049 | barasertib 0.009 | [2] 0.088 | volasertib 0.075 | [3] -0.189 | [4] -0.157 | [5] 0.308 | saracatinib 0.036 | sotrastaurin -0.084 | alvocidib -0.121 | Tubastatin A 0.099 | [6] -0.059 | defactinib 0.175 | [7] 0.137 | encorafenib 0.012 | [8] -0.017 | alisertib 0.011 | [9] 0.171 | gefitinib -0.013

MLXIP (UniProt Q9HAP2)
UniProt Q9HAP2, sequence (Q9HAP2 whole entry, looked up): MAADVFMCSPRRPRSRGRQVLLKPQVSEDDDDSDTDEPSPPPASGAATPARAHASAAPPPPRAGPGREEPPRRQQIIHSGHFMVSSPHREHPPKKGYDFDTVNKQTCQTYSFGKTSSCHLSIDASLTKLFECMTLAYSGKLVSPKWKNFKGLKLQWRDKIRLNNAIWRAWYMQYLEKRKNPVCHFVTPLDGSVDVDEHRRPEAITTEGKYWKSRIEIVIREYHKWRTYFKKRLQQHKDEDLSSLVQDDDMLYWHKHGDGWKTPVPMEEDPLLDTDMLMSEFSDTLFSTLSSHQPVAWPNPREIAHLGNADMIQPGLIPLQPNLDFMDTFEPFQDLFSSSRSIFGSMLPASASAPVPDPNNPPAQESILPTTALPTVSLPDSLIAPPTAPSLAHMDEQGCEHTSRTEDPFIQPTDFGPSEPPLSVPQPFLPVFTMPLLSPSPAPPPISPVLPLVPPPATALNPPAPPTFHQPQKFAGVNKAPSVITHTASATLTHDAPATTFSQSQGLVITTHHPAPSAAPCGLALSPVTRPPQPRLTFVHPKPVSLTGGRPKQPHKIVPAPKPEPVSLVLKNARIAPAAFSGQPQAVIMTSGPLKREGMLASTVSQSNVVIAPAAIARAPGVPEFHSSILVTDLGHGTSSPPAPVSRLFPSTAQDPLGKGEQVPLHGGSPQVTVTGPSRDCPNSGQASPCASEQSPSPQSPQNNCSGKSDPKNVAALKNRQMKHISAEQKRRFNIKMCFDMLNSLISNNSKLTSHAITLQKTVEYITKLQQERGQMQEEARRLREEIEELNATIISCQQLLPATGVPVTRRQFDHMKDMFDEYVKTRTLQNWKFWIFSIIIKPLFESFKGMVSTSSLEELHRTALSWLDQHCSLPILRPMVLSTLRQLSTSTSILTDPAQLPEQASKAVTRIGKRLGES
inactive: vemurafenib 0.004 | [1] 0.013 | barasertib 0.019 | [2] -0.032 | volasertib -0.041 | [3] 0.028 | [4] -0.045 | [5] 0.093 | saracatinib 0 | sotrastaurin 0.008 | alvocidib -0.035 | Tubastatin A -0.016 | [6] -0.049 | defactinib -0.029 | [7] -0.017 | encorafenib 0.027 | [8] -0.016 | alisertib 0.002 | [9] -0.051 | gefitinib -0.047

MAPKAPK5 (UniProt Q8IW41)
UniProt Q8IW41, sequence (Q8IW41 whole entry, looked up): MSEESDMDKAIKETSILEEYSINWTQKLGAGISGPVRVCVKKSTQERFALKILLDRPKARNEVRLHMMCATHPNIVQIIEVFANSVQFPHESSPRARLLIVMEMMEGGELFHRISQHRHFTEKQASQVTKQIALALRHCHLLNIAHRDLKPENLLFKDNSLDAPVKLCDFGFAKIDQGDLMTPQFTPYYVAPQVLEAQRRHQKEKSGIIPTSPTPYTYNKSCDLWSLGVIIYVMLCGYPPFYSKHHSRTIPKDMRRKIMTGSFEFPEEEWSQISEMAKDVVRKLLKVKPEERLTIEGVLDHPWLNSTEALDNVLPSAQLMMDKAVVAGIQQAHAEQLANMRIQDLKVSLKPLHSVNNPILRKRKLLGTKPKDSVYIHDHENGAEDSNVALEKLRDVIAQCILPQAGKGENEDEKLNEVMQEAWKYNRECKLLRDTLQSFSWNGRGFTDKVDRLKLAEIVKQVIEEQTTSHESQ
inactive: vemurafenib -0.111 | [1] -0.11 | barasertib -0.013 | [2] -0.009 | volasertib -0.052 | [3] 0.031 | [4] 0.017 | [5] -0.02 | saracatinib -0.009 | sotrastaurin -0.068 | alvocidib 0.055 | Tubastatin A 0 | [6] 0.006 | defactinib 0.003 | [7] -0.089 | encorafenib -0.074 | [8] -0.125 | alisertib -0.006 | [9] 0.01 | gefitinib 0.019
